From the supplement of paper PMC8975748
Structures can show the parent of a compound that is named as a salt.

Tested on: Saccharomyces cerevisiae BY4741 SeMeCo community
Assay: z-score of subpopulation abundance vs DMSO median, subpopulation auxotrophic for HM; higher = larger share of this subpopulation than in DMSO controls
Settings: 10 µM; 24 h; SM minimal medium; subpopulation (auxotrophy): HM
Experimental: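 Fluorescent four-plasmid SeMeCo (self-establishing metabolically cooperating S. cerevisiae BY4741 community; plasmids pH-mRuby2, pL-mWasabi, pU-eCFP, pM-TagRFP657) was grown 24 h in minimal SM medium with each Selleck FDA-approved drug at 10 µM in 384-well plates. Cells were fixed and imaged by high-content confocal microscopy. For each auxotrophic subpopulation (and the prototroph), a z-score gives the deviation from the DMSO vehicle-control population median.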

Structure (SMILES)	z-score of subpopulation abundance
CN1c2ccccc2C(NCCCCCCC(=O)O)c2ccc(Cl)cc2S1(=O)=O (centres undefined) [Tianeptine sodium]	-0.51
CN1[C@@H]2C[C@@H](OC(=O)[C@H](CO)c3ccccc3)C[C@H]1[C@@H]1O[C@@H]12 [Scopolamine HBr trihydrate]	-1.19
CN1[C@@H]2CC[C@H]1C[C@@H](OC(=O)[C@H](CO)c1ccccc1)C2 [Hyoscyamine]	-0.73
CC(=O)O[C@H]1C[C@@H]2CC[C@@H]3[C@H](CC[C@@]4(C)[C@H]3C[C@H]([N+]3(C)CCCCC3)[C@@H]4OC(C)=O)[C@@]2(C)C[C@@H]1[N+]1(C)CCCCC1 [Pancuronium dibromide]	-1.06
C#C[C@]1(O)C=C[C@H]2[C@@H]3CCC4=CC(=O)CC[C@@H]4[C@H]3CC[C@@]21CC [Gestodene]	0.34
CC[C@H]1[C@@H]2C[C@H]3[C@@H]4N(C)c5ccccc5[C@]45C[C@@H]([C@@H]2[C@H]5O)N3[C@@H]1O [Ajmaline]	-0.37
CC(C)N(CCC(C(N)=O)(c1ccccc1)c1ccccn1)C(C)C (centres undefined) [Disopyramide]	0.08
CN(C)[C@@H]1C(=O)C(C(N)=O)=C(O)[C@@]2(O)C(=O)C3=C(O)c4c(O)cccc4[C@@](C)(O)[C@H]3C[C@@H]12 [Tetracycline HCl]	0.72
Nc1ccncc1 [4-Aminopyridine]	0.26
NCCc1c[nH]c2ccc(O)cc12 [Serotonin HCl]	0.16
CCN(C)C(=O)Oc1cccc([C@H](C)N(C)C)c1 [Rivastigmine]	-0.34
Cc1cc(C(C#N)c2ccc(Cl)cc2)c(Cl)cc1NC(=O)c1cc(I)cc(I)c1O (centres undefined) [Closantel]	-0.13
C[C@H]1O[C@H](O[C@H]2[C@H](O)[C@@H](O)[C@@H](O)[C@H](O)[C@@H]2O)[C@@H](N)C[C@@H]1NC(=N)C(=O)O [Kasugamycin hydrochloride]	-0.08
CN(C)C(=O)Oc1ccc[n+](C)c1 [Pyridostigmine Bromide]	0.07
CNC1CC(N)C(O)C(OC2OC(CO)C(O)C3OC4(OC(C(N)CO)C(O)C(O)C4O)OC23)C1O (centres undefined) [Hygromycin B]	-1.16
CC[C@@H](C(N)=O)N1CCCC1=O [Levetiracetam]	-0.1
O=c1cccc2n1C[C@@H]1CNC[C@H]2C1 [Cytisine]	0.02

Structure (SMILES)	z-score of subpopulation abundance
CN[C@@H]1[C@@H](O)[C@@H](O[C@@H]2[C@@H](O)[C@H](O[C@H]3O[C@H](CN)CC[C@H]3N)[C@@H](N)C[C@H]2N)OC[C@]1(C)O.CN[C@@H]1[C@@H](O)[C@@H](O[C@@H]2[C@@H](O)[C@H](O[C@H]3O[C@H]([C@@H](C)N)CC[C@H]3N)[C@@H](N)C[C@H]2N)OC[C@]1(C)O.CN[C@@H]1[C@@H](O)[C@@H](O[C@@H]2[C@@H](O)[C@H](O[C@H]3O[C@H]([C@@H](C)NC)CC[C@H]3N)[C@@H](N)C[C@H]2N)OC[C@]1(C)O [Gentamicin Sulfate]	-0.24
C=C[C@H]1CN2CC[C@H]1C[C@H]2[C@H](O)c1ccnc2ccccc12 [Cinchonidine]	-0.43
CN1[C@@H]2CC[C@H]1C[C@@H](OC(=O)C(CO)c1ccccc1)C2 (some centres undefined) [Atropine sulfate monohydrate]	-0.85
CN1C(=O)COc2c(C(=O)NC3CN4CCC3CC4)cc(Cl)cc21 (centres undefined) [Azasetron HCl]	0.88
COc1ccc(C(CN(C)C)C2(O)CCCCC2)cc1 (centres undefined) [Venlafaxine]	-0.77
O=[N+]([O-])C(Br)(CO)CO [Bronopol]	-0.03
CCN1CC2(OC(=O)c3ccccc3NC(C)=O)CCC(OC)C34C1C(CC23)C1(O)CC(OC)C2CC4C1(O)C2OC (centres undefined) [Lappaconitine]	-0.28
COC(=O)C1=CCCN(C)C1 [Arecoline HBr]	0.08
CC(NC(C)(C)C)C(=O)c1cccc(Cl)c1 (centres undefined) [Amfebutamone (Bupropion) HCl]	-0.38
Oc1cc(Cl)ccc1Oc1ccc(Cl)cc1Cl [Triclosan]	-1.82
C=CCN1C[C@H](C(=O)N(CCCN(C)C)C(=O)NCC)C[C@@H]2c3cccc4[nH]cc(c34)C[C@H]21 [Cabergoline]	-0.83
C[N+](C)(C)CCCCCCCCCC[N+](C)(C)C [Decamethonium Bromide]	-0.42
C[C@@H]1O[C@@H](O[C@H]2C[C@@H](O)[C@]3(CO)[C@H]4[C@H](O)C[C@]5(C)[C@@H](C6=CC(=O)OC6)CC[C@]5(O)[C@@H]4CC[C@]3(O)C2)[C@H](O)[C@H](O)[C@H]1O [Ouabain]	-0.63
C=C(C)[C@H]1Cc2c(ccc3c2O[C@@H]2COc4cc(OC)c(OC)cc4[C@@H]2C3=O)O1 [Rotenone (Barbasco)]	0.89
COc1cc2c(cc1OC)C1CC(=O)C(CC(C)C)CN1CC2 (centres undefined) [Tetrabenazine (Xenazine)]	0.63
CC(=O)OCC1=C(C(=O)O)N2C(=O)C(N)C2SC1 (centres undefined) [7-Aminocephalosporanic acid]	-0.48
NC(=O)CN1CCCC1=O [Piracetam]	1.21
